Laboratory results reported in PubChem BioAssay (NCI).
About 79,000 compounds went through this panel and 15% of them were active in at least one assay; those are over-represented in the sample as a whole. Active and inactive are the calls of the source. Cut-off read from the data, not from the text of the source: active = growth inhibition above about 70%; inactive = the rest.

Legend:
[1] = NCI Yeast Anticancer Drug Screen. Data for the wt2 strain (AID 169);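 note: 0% = growth of vehicle-treated yeast cultures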; conditions: S. cerevisiae wt2 strain growth inhibition, active compounds read high
In short: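 Steps: yeast strain treated with compound; growth recorded; inhibition calculated relative to cultures given vehicle alone.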

[2] = NCI Yeast Anticancer Drug Screen. Data for the mlh1 strain (AID 171);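 note: 0% = growth of vehicle-treated control cultures of the same strain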; conditions: S. cerevisiae mlh1 strain growth inhibition, active compounds read high
In short: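 Yeast screen: mutant strain plus compound, growth scored against vehicle control wells.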

[3] = NCI Yeast Anticancer Drug Screen. Data for the sgs1 strain (AID 173);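 note: 0% = growth of vehicle-only control cultures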; conditions: S. cerevisiae sgs1 mutant, active compounds read high
In short: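 Inhibition of yeast growth served as the measure. The mutant strain was treated with each compound, and growth was normalised to cultures receiving vehicle alone.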

[4] = NCI Yeast Anticancer Drug Screen. Data for the mlh1 rad18 strain (AID 175); conditions: S. cerevisiae mlh1 rad18 strain growth inhibition, active compounds read high
In short: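 Compound-treated yeast growth, normalised to vehicle controls. Strain bears defined DNA repair mutations.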

[5] = NCI Yeast Anticancer Drug Screen. Data for the rad18 strain (AID 177); conditions: S. cerevisiae rad18 mutant growth inhibition, active compounds read high
In short: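 Inhibition values reflect reduced yeast growth compared with vehicle-treated controls, using a strain engineered with a DNA damage repair defect.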

Measured: growth inhibition

CCCN=Cc1cc(Cc2ccc(O)c(C=NCCC)c2)ccc1O
inactive: [1]; at 1.2 µM 29% | [2]; at 1.2 µM 60% | [3]; at 1.2 µM 58% | [5]; at 1.2 µM 45%
active: [1]; at 3.7 µM 98% | [1]; at 11.0 µM 99% | [1]; at 33.0 µM 99% | [1]; at 100.0 µM 98% | [2]; at 3.7 µM 96% | [2]; at 11.0 µM 98% | [2]; at 33.0 µM 98% | [2]; at 100.0 µM 96% | [3]; at 3.7 µM 89% | [3]; at 11.0 µM 98% | [3]; at 33.0 µM 98% | [3]; at 100.0 µM 97% | [4]; at 5.0 µM (retest, dose inferred, filed as 0.5) 98% | [4]; at 50.0 µM (retest, dose inferred, filed as 5.0) 99% | [4]; at 50.0 µM 89.3% | [5]; at 3.7 µM 95% | [5]; at 11.0 µM 98% | [5]; at 33.0 µM 99% | [5]; at 100.0 µM 99%
